High-throughput results from PubChem.
CRFBP-R2 block – CRF-BP/CRF-R2 complex antagonism. 350,000 compounds, 0.59% hits. inhibition, % at 11.8 µM. AID 588475. HEK293 CRF-R2/CRF-BP, CRF-induced calcium fluorescence;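 active means inhibition of the ligand-induced calcium signal above about 50% at the single tested concentration, limit read from the data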
TLR9-MyD88 block – TLR9-MyD88 interaction inhibition | Q9NR96+Q99836 | inhibition, % at 4.98 µM | CHO BLA complementation TLR9-MyD88, CCF4 FRET ratio | 340,000 compounds, 0.21% hits;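 active means inhibition above the mean over all tested compounds plus 3 SD, cut at about 21% in these data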;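 further: 0% = DMSO only wells and 100% = clavulanate BLA inhibitor control wells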
ABHD5 PLIN5 PPI – inhibitors of human ABHD5-perilipin-5 interaction; Split G. princeps luciferase complementation, luminescence, 4 h; inhibition, % at 4 µM; Q00G26+Q8WTS1; 360,000 compounds, 0.78% hits;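 active means inhibition above the mean inhibition across every tested compound plus 3 SD, cut at about 22% in these data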;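 further: 0% = DMSO only wells and the 100% control is not disclosed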
HTR2A ag – activates the mouse 5-HT2A serotonin receptor. 360,000 compounds, 0.66% hits. AID 624169. CHO-K1 mHTR2A beta-arrestin complementation, luminescence; percent of 30 µM serotonin response. activation, % at 7.6 µM;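 active means activation above a run cutoff, the mean activation of all tested compounds plus 3 SD, cut at about 14% in these data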;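 further: 0% = plate median of compound wells and 100% = 30 µM serotonin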
Target sequence (P35363 whole entry, looked up): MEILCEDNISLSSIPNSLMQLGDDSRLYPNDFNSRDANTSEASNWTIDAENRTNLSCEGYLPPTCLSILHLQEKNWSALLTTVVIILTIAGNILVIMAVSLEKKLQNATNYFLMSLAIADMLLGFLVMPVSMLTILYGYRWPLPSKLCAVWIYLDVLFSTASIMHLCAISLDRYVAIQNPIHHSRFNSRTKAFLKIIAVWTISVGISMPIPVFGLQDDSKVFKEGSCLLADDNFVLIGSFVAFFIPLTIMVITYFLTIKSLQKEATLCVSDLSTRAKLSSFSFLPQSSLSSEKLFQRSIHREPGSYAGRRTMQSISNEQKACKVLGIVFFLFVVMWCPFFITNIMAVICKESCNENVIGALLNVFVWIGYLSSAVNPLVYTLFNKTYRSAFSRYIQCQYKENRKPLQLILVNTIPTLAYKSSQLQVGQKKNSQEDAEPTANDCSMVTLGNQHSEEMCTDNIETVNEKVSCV
NOD2-RIPK2 inh – NOD2-RIPK2 protein interaction inhibition | AID 624267 | 360,000 compounds, 0.38% hits | CHO BLA complementation NOD2-RIPK2, CCF4 ratio | O43353 | inhibition, % at 4.98 µM; in the data active means inhibition above about 21%;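 further: 0% = vehicle only and 100% = reference blocker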
TLR4-MyD88 BLA – TLR4-MyD88 interaction inhibition in cells | 200,000 compounds, 0.18% hits | HeLa CL3-4 TLR4/MyD88 BLA complementation, FRET ratio | O00206+Q99836 | inhibition, % at 8.4 µM; in the data active means inhibition above about 25%;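 further: 0% = vehicle and 100% = reference inhibitor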
NOD2-RIPK2 conf – confirmation of human NOD2-RIPK2 interaction inhibitors; shares compounds with NOD2-RIPK2 inh; 1,200 compounds, 70% hits; inhibition, % at 4.98 µM; AID 624370; CHO cells, NOD2-RIPK2 BLA complementation, CCF4 FRET;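 active means mean inhibition across replicates above a set limit taken from the earlier primary screen, cut at about 21% in these data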;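 further: 0% = DMSO-only wells and the high end = clavulanate BLA-blocked wells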
BLA counter – counter-screen for NOD2-RIPK2 interaction inhibitors: BLA reporter. shares compounds with NOD2-RIPK2 inh. CHO BLA reporter, CCF4 FRET ratio, counterscreen. inhibition, % at 4.98 µM. 1,200 compounds, 57% hits;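 active means mean inhibition above the low-control mean inhibition plus three low-control SD, cut at about 11% in these data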;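 further: 0% = DMSO only wells and 100% = clavulanate high control wells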
* = called active by the depositor; nt = no result shown. An excerpt weighted towards active compounds, which were near 2.4% of everything screened.

SMILES	CRFBP-R2 block	TLR9-MyD88 block	ABHD5 PLIN5 PPI	HTR2A ag	NOD2-RIPK2 inh	TLR4-MyD88 BLA	NOD2-RIPK2 conf	BLA counter
COc1ccc(OC)c(C2C(C(=O)c3ccco3)=C(O)C(=O)N2CC2CCCO2)c1 (stereo not given)	9	7	-5	-4	21*	nt	1	0
COc1cc(NS(=O)(=O)c2ccc(NC(=O)CCC(=O)O)cc2)nc(OC)n1	-14	4	-3	2	-4	nt	nt	nt
CCOc1ccc(/C=C(\C#N)C(=O)c2c(C)[nH]c3ccccc23)cc1OC	-9	-8	3	-3	22*	-17	2	-6
COCCNC(=S)N/N=C/c1ccc(-c2ccc([N+](=O)[O-])cc2)o1	-63	14	4	0	31*	nt	44*	47*
COc1ccc(Cl)cc1NC(=O)Cc1c(F)cccc1Cl	41	3	-5	-3	22*	-25	3	1
O=C(COC(=O)c1ccccc1C(=O)c1ccc(Cl)c([N+](=O)[O-])c1)NC1CC1	52*	14	3	-6	49*	18	56*	9
CN1Cc2c(N3CCOCC3)nc3sc(C#N)c(N)c3c2CC1(C)C	-1	-2	7	14	1	nt	nt	nt
CCCCCNC(=O)C(c1ccccc1)n1c(=O)c(-c2cc3ccccc3[nH]2)nc2ccccc21 (stereo not given)	nt	nt	-6	-2	46*	nt	40*	64*
Nc1ccccc1C#Cc1ccc([N+](=O)[O-])cc1	-12	18	7	-4	26*	nt	4	19*
CCOC(=O)c1sc2nc(-c3ccccc3)ccc2c1N	16	12	2	-3	23*	15	48*	59*
COc1cc(CNCc2ccccn2)ccc1OCc1ccc(Cl)c(Cl)c1	-11	-2	20	-7	2	0	nt	nt
CC(C)(C)NC(=O)C(C1CC1)n1c(=O)c(-c2cc3ccccc3[nH]2)nc2ccccc21 (stereo not given)	nt	nt	-13	4	42*	nt	39*	62*
Fc1ccc(C2=CC(c3ccco3)n3ncnc3N2)cc1 (stereo not given)	-7	35*	-12	2	36*	-6	3	12*
COc1cc(/C=C/C(=O)O)ccc1O	3	-1	4	0	-7	nt	nt	nt
CC(=O)c1ccc(/C=C/c2nc3ccccc3n2C)o1	-27	nt	4	2	54*	nt	68*	70*
O=C(NCc1ccccc1)C(c1ccc(-c2ccccc2)cc1)n1c(=O)c(-c2cc3ccccc3[nH]2)nc2ccccc21 (stereo not given)	nt	nt	-8	-3	23*	nt	42*	66*
Cc1cc(C)nc(Sc2ccc([N+](=O)[O-])cc2[N+](=O)[O-])n1	-24	-4	-2	1	10	-5	nt	nt
CCCCCNC(=O)C(c1cccc2ccccc12)n1c(=O)c(-c2cc3ccccc3[nH]2)nc2ccccc21 (stereo not given)	nt	nt	-1	-4	42*	nt	36*	64*
O=C(c1ccc(Cl)cc1)c1c[nH]c(C(=O)NNc2cccc(Cl)n2)c1	-62	5	4	1	23*	8	1	2
N#Cc1c(C(F)(F)F)cc(-c2ccco2)nc1SCc1ccncc1	-11	18	4	0	29*	13	-3	-2
O=C(NCCCO)/C(=C/c1ccc(-c2cccc([N+](=O)[O-])c2)o1)NC(=O)c1ccccc1	-4	6	8	3	7	-5	nt	nt
Cc1cccc(NC(=O)CSCC(=O)Nc2cc(S(=O)(=O)N3CCOCC3)ccc2OC(C)C)c1	-1	-1	-1	4	21*	nt	4	-4
CC(=O)Nc1cccc(-c2ccnc3c2CC(C)(C(=O)NCc2ccncc2)O3)c1 (stereo not given)	nt	nt	-6	6	21*	nt	4	-1
Cc1cc2nc(C3CCCCC3)c(Cc3cccc(Cl)c3)n2c(C)c1Br	nt	nt	-2	0	-7	nt	nt	nt
CC(C)C[C@H]1CN(CCCC[C@H]2CNC(=O)C(=O)N2CCc2ccc(O)cc2)C(=O)C(=O)N1Cc1ccccc1	nt	nt	2	13	-28	nt	nt	nt
SMILES	CRFBP-R2 block	TLR9-MyD88 block	ABHD5 PLIN5 PPI	HTR2A ag	NOD2-RIPK2 inh	TLR4-MyD88 BLA	NOD2-RIPK2 conf	BLA counter
CCOc1ccc2nc3ccc4[nH]onc4c3c2c1	-37	17	3	1	34*	34*	28*	37*
Cc1ccc(NC(=O)CN(C)C(=O)CSc2nc3ccccc3c(=O)n2Cc2ccco2)cc1	-1	11	20	-5	21*	11	17	16*
CCOC1=C2CN(S(=O)(=O)c3ccccc3)[C@H](c3ccccc3)C[C@H]2n2c(=O)n(-c3ccccc3)c(=O)n2C1	nt	nt	6	-2	-14	nt	nt	nt
COC(=O)C[C@@H]1C=C[C@@H](NS(=O)(=O)c2ccc(OC)cc2)[C@@H](CO)O1	nt	nt	3	0	-5	nt	nt	nt
COc1ccc(C(C(=O)NCc2ccccc2)n2c(=O)c(-c3cc4ccccc4[nH]3)nc3ccccc32)cc1 (stereo not given)	nt	nt	-1	-1	44*	nt	40*	64*
COc1cc(NC(=O)Cn2c(C)cc3ccccc3c2=O)cc(OC)c1OC	7	-2	4	-1	32*	1	6	-2
O=C(Nc1ccc(Cl)cc1)Nc1nc(-c2sccc2Br)cs1	5	4	-6	1	-2	-6	nt	nt
O=C(NC1CCCC1)C(c1ccco1)N1CCN(c2c(Cl)cncc2Cl)CC1 (stereo not given)	nt	nt	-3	-3	-5	nt	nt	nt
CCc1nc2ccc(C(=O)Nc3cccc(OC)c3)cn2c1N(CC)Cc1cccc(Br)c1	nt	nt	-11	0	0	nt	nt	nt
COc1ccccc1NC(=O)c1oc2ccccc2c1NC(=O)c1cc(OC)c(OC)c(OC)c1	-4	5	7	-1	-12	-8	nt	nt
N#Cc1ccc2sn(-c3ccccc3)c(=O)c2c1	-14	10	34*	-1	25*	nt	50*	12*
O=C1C(=NO)C(c2ccccc2)Oc2ccccc21 (stereo not given)	15	12	2	-4	28*	nt	20	27*
CC1(C(=O)NS(=O)(=O)c2cccc(C#N)c2)CCN1C(=O)CC1CCCC1 (stereo not given)	nt	nt	-1	-1	3	nt	nt	nt
